Bioassay records deposited in PubChem by SRMLSC.
The list is not random: actives were taken first. Their share in the collection is about 6.8%.
NADH enzymes: inhibition of NAD/NADH coupling enzymes, library profiling. coupled PK/LDH NADH assays, four targets. IC50, µM (top dose mostly 10 µM), without a hit: at the highest dose inhibition. actives 0.02% (n = 65,000). AID 774;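 active = single-dose screening hits from any of four coupled enzyme assays that gave an IC50 when retested across doses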;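 also: the DPM-DC format reads NADH fluorescence rather than 340 nm absorbance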
DPM-DC inhibit: S. pneumoniae DPM-DC inhibition; AID 556; purified DPM-DC, PK/LDH coupled NADH fluorescence; actives 0.49% (n = 65,000); calls only at 10 µM;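 active = the 320 compounds with the highest percent inhibition in the single-dose primary screen, excluding strongly autofluorescent ones, cut at about 32% in these data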;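 also: kinetic rate of NADH fluorescence loss reporting ADP formed by the decarboxylase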
Spn PMK inh: inhibitors of Streptococcus pneumoniae phosphomevalonate kinase; purified PMK, PK/LDH-coupled NADH absorbance 340 nm; inhibition, % at 10 µM; actives 0.49% (n = 65,000);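 active = top-ranked compounds by inhibition in the single 10 µM screen, taking a fixed number of the strongest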;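 also: 0% = full reaction with DMSO carrier and 100% = background rate without enzyme reaction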
MK inhibit: inhibitors of Streptococcus pneumoniae mevalonate kinase; AID 555; purified MK, PK/LDH-coupled NADH absorbance 340 nm; actives 0.48% (n = 65,000); inhibition, % at 10 µM;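 active = ranked among the strongest by inhibition in the single 10 µM screen, a fixed top-ranked set picked for dose follow-up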
A340 absorber: compound absorbs light at 340 nm. compound absorbance at 340 nm, fold over control. fold change at 10 µM. 65,000 tested, under 10 active. AID 708;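 active = at 10 µM dose, initial 340 nm absorbance at least 2 fold that of control wells; inactive = change under 2 fold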;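 also: initial absorbance extrapolated from kinetic A340 decline of NADH oxidation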
Autofluor 339: intrinsic fluorescence of library compounds, ex339/em460 – biochemical, MLSMR library, data from DPM-DC assay, artefact control, profiling panel; compound autofluorescence, ex339/em460 nm, NADH buffer; stronger effect = higher value; 1 = no-compound wells, NADH background; fluorescence fold increase at 10 µM; actives 5.5% (n = 65,000);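 active = at 10 µM, mean starting fluorescence two-fold or more over control wells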;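 also: signal is the first read of a kinetic run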
Active calls of the source: *; i = inactive; / = not tested or not shown; + = active, no number; ! = repeats disagree; [ ] = another dose, or the depositor's remark.

SMILES	NADH enzymes	DPM-DC inhibit	Spn PMK inh	MK inhibit	A340 absorber	Autofluor 339
Cc1cccc(N2CCN(c3nc4ccc(Cl)cc4n4cnnc34)CC2)c1C	9.0%	/	10.0	8.0	1.11	2.08*
CCOC(=O)N1CCN(C(=O)Cn2nc(-c3ccc(Cl)cc3)ccc2=O)CC1	8.0%	i	25.0*	0.0	1	1.15
Clc1ccccc1OCCCCN1CCCC1	16.0%	i	7.0	40.0*	1.04	1.11
COC(=O)c1nnn(CC(=O)Nc2cccc(Cl)c2C)c1C(=O)OC	6.0%	i	18.0	0.0	1.03	1.12
COCCn1c(-c2ccc(-c3ccccc3Cl)o2)nc2c1c(=O)[nH]c(=O)n2CC(C)C	13.0%	/	13.0	12.0	1.13	2.1*
CCCCCOc1ccc(C2C(C(C)=O)=C(C)Nc3ncnn32)cc1OC (stereo not drawn)	8.0%	i	16.0	8.0	1.02	1.06
CCCN1CCN(CCCNC(=O)Cn2nc(-c3ccccc3)ccc2=O)CC1	11.0%	i	27.0*	7.0	1	1.13
COc1ccccc1-c1nnc(NC(=O)OCC(C)C)s1	9.0%	i	12.0	8.0	1.02	1.45
CSc1nnc(NC(=O)C2CCCCC2)s1	8.0%	i	/	3.0	1.02	1.08
COc1ccc(-c2coc3c(CN4CCCCC4)c(O)c(CN4CCCCC4)c(O)c3c2=O)cc1	3.0%	i	26.0*	0.0	1.03	1
Cn1c(=O)[nH]c(=O)c2c1nc(Br)n2CC(O)c1ccccc1 (stereo not drawn)	5.0%	i	5.0	10.0	1.01	1.1
CCOC(=O)c1cc(-c2ccco2)nc2c1c(C)nn2CCC#N	2.0%	/	12.0	2.0	1.04	2.43*
Cc1ccc(-c2cc(-c3ccc(Cl)cc3)c(C#N)c(N)n2)o1	7.0%	/	0.0	13.0	1	3.83*
Nc1c(C(=O)OCC2CCCO2)c2nc3ccccc3nc2n1C1CCCC1 (stereo not drawn)	1.0%	/	2.0	0.0	1.11	3.84*
CN1CCN(c2c(F)cc3c(=O)c(C(=O)O)cn4c3c2SCC4)CC1	2.0%	/	1.0	3.0	1.09	3.78*
O=C(O)c1c[nH]c2ccc(S(=O)(=O)N3CCOCC3)cc12	6.0%	i	10.0	8.0	1.01	1.04
O=c1c2cc(N3CCOCC3)ccc2[nH]c(=S)n1CCCN1CCCC1	8.0%	i	12.0	8.0	1.02	1.98
c1ccc2c(N3CCCCC3)nc(N3CCCCC3)nc2c1	7.0%	i	12.0	0.0	1	1.52
O=C(Nc1ccc2c(c1)CCC2)C1COc2ccccc2O1 (stereo not drawn)	8.0%	i	15.0	0.0	1	2.11*
COc1cccc(Oc2coc3c(CN4CCOCC4)c(O)ccc3c2=O)c1	9.0%	/	10.0	8.0	1.08	3.89*
O=C(c1ccccc1)c1ccc2nc(N3CCN(C(=O)c4ccco4)CC3)c3nncn3c2c1	5.0%	i	2.0	7.0	1.1	1.16
c1ccc2c(c1)[nH]c1c(N3CCCC3)ncnc12	10.0%	i	13.0	13.0	1.06	1.36
CCOC(=O)C1CCN(S(=O)(=O)c2ccc(C(=O)OC)cc2)CC1	6.0%	i	16.0	2.0	1.05	1.04
CC1(C)CC(=O)C=C(NCC2CCCO2)C1 (stereo not drawn)	0.0%	i	0.0	0.0	1.13	1.13
O=C(Nc1ccccc1)c1ccccc1O	13.0%	/	19.0	6.0	1.11	2.06*
SMILES	NADH enzymes	DPM-DC inhibit	Spn PMK inh	MK inhibit	A340 absorber	Autofluor 339
CCN1CCCC1CNC(=O)c1cc2c(-c3cccc(OC)c3)nn(C)c2s1 (stereo not drawn)	8.0%	/	9.0	7.0	1.04	4.98*
N#Cc1nc(-c2cccs2)oc1N1CCN(c2ccccc2)CC1	7.0%	/	7.0	6.0	1.04	3.69*
O=c1c(-c2ccccc2)c(O)c2cccc3c2n1CCC3	62.0%	+	66.0*	43.0*	1.08	1.38
Cn1c(C(=O)NCC2CCCO2)cc2c(=O)n3ccccc3nc21 (stereo not drawn)	9.0%	/	9.0	9.0	1.1	5*
CCOc1nc(CC)nc(NC(=O)NS(=O)(=O)c2ccccc2Cl)n1	13.0%	i	4.0	35.0	1.05	1.1
Cc1cc(C)c2nc(-c3ccccn3)cc(C(=O)Nc3cc(C)on3)c2c1	13.0%	i	7.0	4.0	1.1	3.15*
Cc1sc2nc3c4ccccc4c(NCc4ccco4)nn3c(=O)c2c1C	3.0%	/	3.0	2.0	1.07	4.74*
CCOc1ccc(N2CC(C(=O)Nc3ncccc3C)CC2=O)cc1 (stereo not drawn)	2.0%	i	1.0	5.0	1.04	1.11
Cc1cccc(NS(=O)(=O)c2ccc(Oc3ccccc3)cc2)n1	15.0%	i	8.0	7.0	1.03	2.94*
CCOC(=O)c1cc(C#N)c(NCc2ccccc2)nc1C	2.0%	i	5.0	0.0	1.05	1.7
CCOc1ccc(C2/C(=C(/O)c3ccc(Cl)cc3)C(=O)C(=O)N2CCCN(C)C)cc1OC (stereo not drawn)	5.0%	i	3.0	11.0	1	1.08
Cc1oc2c(O)c(O)ccc2c(=O)c1-c1ccccc1	13.0%	i	29.0*	5.0	1.04	0.98
Cc1csc(NC(=O)C2CCC(C)(C(=O)O)C2(C)C)n1 (stereo not drawn)	11.0%	i	29.0*	5.0	1	1.08
CCOC(=O)N1CCN(C(=O)CN(c2ccc(Cl)c(C(F)(F)F)c2)S(C)(=O)=O)CC1	3.0%	i	1.0	9.0	1.03	1.1
C=CCn1c(-c2cccs2)nc2ccccc21	8.0%	/	6.0	10.0	1.04	3.13*
COc1ccc(OC)c(NC(=O)Cn2cc(C#N)c3cc(Br)ccc32)c1	7.0%	i	8.0	7.0	1.05	1.08
Cc1cc2nc(C3CCN(CC4COc5ccccc5O4)CC3)[nH]c2cc1C (stereo not drawn)	11.0%	i	12.0	1.0	0.99	1
CCOC(=O)c1[nH]c2ccc(OC)cc2c1NC(=O)CN1CCC2(CC1)OCCO2	7.0%	/	5.0	9.0	1.06	3.85*
O=c1c(-c2nc3ccccc3o2)c2oc3ccccc3n2c2ccccc12	4.0%	/	7.0	0.0	1.15	4.96*
Cn1c(SCc2cc(=O)n3cc(Br)ccc3n2)nnc1C1COc2ccccc2O1 (stereo not drawn)	5.0%	i	8.0	0.0	1.11	1.29
Nc1ccc(-c2nc3c(Cl)cc(N)cc3[nH]2)cc1	15.0%	/	18.0	11.0	1.27	4.86*
CC(=O)c1cc2c(cc1NC(=O)Nc1cccc(Cl)c1)OCCO2	6.0%	i	0.0	6.0	1.04	2.58*
Cc1cc(-c2ccccc2)nn1-c1nc2c(c(=O)[nH]c(=O)n2C)n1C	8.0%	i	9.0	15.0	0.98	1.11
Cc1ccc(-n2nc3c(c2NC(=O)c2c(-c4ccccc4Cl)noc2C)CS(=O)(=O)C3)c(C)c1	9.0%	i	25.0*	1.0	1	1.08
COCCCn1c(C)nc2c(c1=O)c1nc3ccccc3nc1n2CCc1ccccc1	4.0%	/	8.0	0.0	1.05	2.43*
